Source: PubChem BioAssay (Tox21)
Values joined by “and” are separate entries in the source; they are usually repeats but may differ in a detail not shown here. Equal entries are not always repeated. Inconclusive results are not listed. A structure can be active in one record and inactive in another. Active and inactive are the calls of the source. Unless noted, calls follow the shape of the dose curve; as a rule, active = well fitted curve in the direction sought with a large enough effect in the repeat runs; inconclusive = weak or mixed curves; inactive = no such curve, though single readings can be large; an effect the other way counts as inactive or inconclusive.

Experiments:
[1] = Human pregnane X receptor (PXR) small molecule agonists, qHTS cell viability counter screen (AID 1346977); also: nearly all actives have a fitted effect of over 50% in size; also: potency is read from the fitted curve at half-maximal effect
How it was run: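 In each well, the PXR reporter HepG2 line was checked for viability: CellTiter-Fluor reagent added 23hr post-dosing, fluorescence read after 1hr incubation at 37C.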

[2] = Caspase-3/7 induction in HepG2 cells by small molecules, qHTS assay (AID 1346978); also: nearly all actives have a fitted effect of over 15% in size
How it was run: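 Caspase-3/7 induction was measured by Caspase-Glo 3/7 luminescence (30 min, room temperature) after a 17 hr compound exposure of wild-type HepG2 cells seeded at 2,000 per well and pre-incubated 5 hr.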

[3] = Caspase-3/7 induction in CHO-K1 cells by small molecules, qHTS cell viability counter screen (AID 1346979); also: nearly all actives have a fitted effect of over 35% in size; also: potency is read from the fitted curve at half-maximal effect
How it was run: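 Following a 5hr settling period, CHO-K1 cells at 1,500 per well received DMSO-dissolved compounds. Cell viability was quantified 16hr later by CellTiter-Fluor fluorescence, measured after 1hr with reagent at 37C.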

[4] = Caspase-3/7 induction in CHO-K1 cells by small molecules, qHTS assay (AID 1346980); also: nearly all actives have a fitted effect of over 15% in size
How it was run: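 Luminescent Caspase-Glo 3/7 read (30min, room temperature) quantified apoptosis induction. Cells were wild-type CHO-K1, treated with compound for 17hr at 37 C and 5% CO2.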

[5] = Caspase-3/7 induction in HepG2 cells by small molecules, qHTS cell viability counter screen (AID 1346981); also: nearly all actives have a fitted effect of over 30% in size; also: potency is read from the fitted curve at half-maximal effect
How it was run: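 After a 5-hr attachment period at 37 C and 5% CO2, wild-type HepG2 cells received compounds in DMSO. Sixteen hours later CellTiter-Fluor was dispensed and the fluorescent signal quantified after a further hour.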

[6] = molecular target: Acetylcholinesterase (Homo sapiens) (UniProt P22303); experiment: Acetylcholinesterase (AChE) small molecule antagonists: colormetric cell-based qHTS assay (AID 1347395; calls by dose curve; also: nearly all actives have a fitted effect of over 30% in size; also: potency is read from the fitted curve at half-maximal effect)
How it was run: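 After overnight attachment at 37 C, SH-SY5Y cells get 30 min compound exposure; detection cocktail (acetylthiocholine, DTNB) then incubates 90 min at 37 C, and absorbance reflects AChE-generated thiocholine.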

[7] = molecular target: Acetylcholinesterase (Homo sapiens) (UniProt P22303); experiment: Acetylcholinesterase (AChE) small molecule antagonists: enzyme-based qHTS assay (AID 1347397; calls by dose curve; also: nearly all actives have a fitted effect of over 55% in size; also: potency is read from the fitted curve at half-maximal effect); details: Potency: AChE enzyme activity inhibition; outcome: AChE enzyme activity inhibition
How it was run: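 First, recombinant human AChE (50 mU/mL as dispensed) received test compound or DMSO. Second, plates stood 30 min at room temperature. Third, DTNB and acetylthiocholine were added, followed by 10 min at room temperature and colorimetric detection.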

[8] = molecular target: Acetylcholinesterase (Homo sapiens) (UniProt P22303); experiment: Acetylcholinesterase (AChE) small molecule antagonists: fluorescence cell-based qHTS assay (AID 1347398; calls by dose curve; also: nearly all actives have a fitted effect of over 50% in size); details: Potency: AChE activity; outcome: AChE activity
How it was run: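 Homogeneous quantitative HTS format. SH-SY5Y cells seeded at 2,000 per well settle overnight at 37 C. Compound pretreatment runs 30 min (37 C, 5% CO2); substrate/probe mix then reacts 40 min at RT before reading 490/520 nm.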

[9] = molecular target: Acetylcholinesterase (Homo sapiens) (UniProt P22303); experiment: Acetylcholinesterase (AChE) small molecule antagonists: enzyme-based qHTS assay with human liver microsomes (AID 1347399; calls by dose curve; also: nearly all actives have a fitted effect of over 60% in size); details: Potency: qHTS inhibition; outcome: qHTS inhibition
How it was run: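 Recombinant human AChE (50 mU/mL in the enzyme mix) and human liver microsomes (0.25 mg/mL final) were preincubated with compound and NADPH (0.25 mg/mL final) for 30 min at 37 C. Acetylthiocholine/DTNB was then added; thiocholine was read colorimetrically after 10 min at room temperature.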

[10] = molecular target: Cytochrome P450 2D6 (Homo sapiens) (UniProt P10635); experiment: Cytochrome P450 Family 2 Subfamily D Member 6 (CYP2D6) small molecule antagonists: luciferase reporter qHTS assay (AID 1671196); also: nearly all actives have a fitted effect of over 50% in size; also: potency is read from the fitted curve at half-maximal effect
How it was run: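 Room-temperature luminescent CYP2D6 activity assay: compound preincubated 10 min with enzyme–substrate mix, NADPH-initiated reaction 1 h, detection reagent 20 min before reading.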

[11] = molecular target: Cytochrome P450 2C19 (Homo sapiens) (UniProt P33261); experiment: Cytochrome P450 Family 2 Subfamily C Member 19 (CYP2C19) small molecule antagonists: luciferase reporter qHTS assay (AID 1671197); also: nearly all actives have a fitted effect of over 65% in size; also: potency is read from the fitted curve at half-maximal effect
How it was run: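 P450-Glo CYP2C19 system: enzyme-substrate mix with compound 10 min at room temperature, then NADPH regeneration solution, 1 h at 37C. Proluciferin-to-luciferin conversion detected by luminescence after 20 min with detection reagent; ketoconazole as positive control.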

[12] = molecular target: Cytochrome P450 2C9 (Homo sapiens) (UniProt P11712); experiment: Cytochrome P450 Family 2 Subfamily C Member 9 (CYP2C9) small molecule antagonists: luciferase reporter qHTS assay (AID 1671198); also: nearly all actives have a fitted effect of over 50% in size; also: potency is read from the fitted curve at half-maximal effect
How it was run: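 Enzyme-substrate mix preincubated with compound 10 min at room temperature; reaction started with NADPH regeneration solution, 1 h 37C. Luminescent luciferin product read after 20 min detection reagent.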

[13] = molecular target: Cytochrome P450 1A2 (Homo sapiens) (UniProt P05177); experiment: Cytochrome P450 Family 1 Subfamily A Member 2 (CYP1A2) small molecule antagonists: luciferase reporter qHTS assay (AID 1671199); also: nearly all actives have a fitted effect of over 50% in size; also: potency is read from the fitted curve at half-maximal effect
How it was run: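 Room-temperature CYP1A2 reaction with proluciferin substrate: compounds added from DMSO, 10 min preincubation, NADPH regeneration for 1 h. Luciferin detection reagent then added; luminescence recorded as RLU.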

[14] = molecular target: Voltage-gated inwardly rectifying potassium channel KCNH2 (Homo sapiens) (UniProt Q12809); experiment: Human Ether-a-go-go-Related Gene (hERG) channel small molecule antagonists: fluorescence cell-based qHTS assay (AID 1671200); also: nearly all actives have a fitted effect of over 50% in size; also: potency is read from the fitted curve at half-maximal effect
How it was run: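 In this thallium-flux screen, overnight-cultured U2OS cells bearing the channel are dye-loaded in darkness for an hour, rested 10 min at room temperature, and then monitored kinetically at 480/540 nm for two minutes post-stimulus.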

[15] = molecular target: Cytochrome P450 3A4 (Homo sapiens) (UniProt P08684); experiment: Cytochrome P450 Family 3 Subfamily A Member 4 (CYP3A4) small molecule antagonists: luciferase reporter qHTS assay (AID 1671201); also: nearly all actives have a fitted effect of over 50% in size; also: potency is read from the fitted curve at half-maximal effect
How it was run: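 CYP3A4 activity was followed with a P450-Glo proluciferin substrate. Test compounds in DMSO were preincubated 10 min; NADPH regeneration then ran 1 h, and light output was read 20 min after detection reagent.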

[16] = molecular target: Nuclear receptor subfamily 1 group I member 2 (Homo sapiens) (UniProt O75469); experiment: Human pregnane X receptor (PXR) small molecule agonists, qHTS assay (AID 1346982); also: nearly all actives have a fitted effect of over 35% in size; also: potency is read from the fitted curve at half-maximal effect
How it was run: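 Tox21 qHTS; PXR-Luc HepG2; compounds pinned from DMSO; 24 hr, 37 C; ONE-Glo luciferase detection, 30 min room temperature.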

[17] = molecular target: Nuclear receptor subfamily 1 group I member 2 (Rattus norvegicus) (UniProt Q9R1A7); experiment: Rat pregnane X receptor (rPXR) activation by small molecules, qHTS assay (AID 1346983); details: rPXR luciferase reporter cells, One-Glo luminescence, 24 h; stronger effect = higher value; also: nearly all actives have a fitted effect of over 20% in size
How it was run: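 Luminescent readout (One-Glo luciferase, 30 min room temperature) followed 24 hr compound treatment at 37 C of rPXR cells plated 2,000 per well and preincubated 5hr; qHTS format with compounds delivered in DMSO.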
% is scaled to controls: 0 for no effect and ±100 for the full control effect.

Cytochrome P450 2C9 (Homo sapiens), sequence (P11712 whole entry, looked up): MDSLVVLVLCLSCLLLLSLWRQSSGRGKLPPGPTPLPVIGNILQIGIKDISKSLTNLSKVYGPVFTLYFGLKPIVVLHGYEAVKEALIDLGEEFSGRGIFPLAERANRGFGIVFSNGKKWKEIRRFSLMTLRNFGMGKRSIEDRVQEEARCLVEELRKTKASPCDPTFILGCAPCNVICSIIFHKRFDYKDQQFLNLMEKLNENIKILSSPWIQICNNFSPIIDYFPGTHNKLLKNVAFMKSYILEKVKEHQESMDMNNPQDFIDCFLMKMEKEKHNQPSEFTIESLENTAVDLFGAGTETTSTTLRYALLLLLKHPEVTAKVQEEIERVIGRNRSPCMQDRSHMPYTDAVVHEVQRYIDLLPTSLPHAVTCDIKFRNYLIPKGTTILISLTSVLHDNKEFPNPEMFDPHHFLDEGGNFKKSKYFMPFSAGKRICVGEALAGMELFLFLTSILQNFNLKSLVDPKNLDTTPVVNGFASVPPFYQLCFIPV
Cytochrome P450 2C19 (Homo sapiens), sequence (P33261 whole entry, looked up): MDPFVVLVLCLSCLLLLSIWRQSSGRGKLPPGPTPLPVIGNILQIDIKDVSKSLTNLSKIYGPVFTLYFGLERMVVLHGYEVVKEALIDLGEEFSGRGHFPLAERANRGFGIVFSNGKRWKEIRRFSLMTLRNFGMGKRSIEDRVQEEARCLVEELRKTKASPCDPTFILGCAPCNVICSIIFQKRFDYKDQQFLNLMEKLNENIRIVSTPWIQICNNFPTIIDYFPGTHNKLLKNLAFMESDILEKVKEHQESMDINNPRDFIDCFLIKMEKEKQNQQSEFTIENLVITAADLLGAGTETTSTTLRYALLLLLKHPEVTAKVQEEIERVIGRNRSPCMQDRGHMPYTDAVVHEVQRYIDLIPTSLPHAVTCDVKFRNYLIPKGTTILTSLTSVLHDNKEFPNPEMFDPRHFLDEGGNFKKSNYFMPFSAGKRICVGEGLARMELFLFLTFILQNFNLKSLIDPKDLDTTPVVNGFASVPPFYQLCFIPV
Cytochrome P450 2D6 (Homo sapiens), sequence (P10635 whole entry, looked up): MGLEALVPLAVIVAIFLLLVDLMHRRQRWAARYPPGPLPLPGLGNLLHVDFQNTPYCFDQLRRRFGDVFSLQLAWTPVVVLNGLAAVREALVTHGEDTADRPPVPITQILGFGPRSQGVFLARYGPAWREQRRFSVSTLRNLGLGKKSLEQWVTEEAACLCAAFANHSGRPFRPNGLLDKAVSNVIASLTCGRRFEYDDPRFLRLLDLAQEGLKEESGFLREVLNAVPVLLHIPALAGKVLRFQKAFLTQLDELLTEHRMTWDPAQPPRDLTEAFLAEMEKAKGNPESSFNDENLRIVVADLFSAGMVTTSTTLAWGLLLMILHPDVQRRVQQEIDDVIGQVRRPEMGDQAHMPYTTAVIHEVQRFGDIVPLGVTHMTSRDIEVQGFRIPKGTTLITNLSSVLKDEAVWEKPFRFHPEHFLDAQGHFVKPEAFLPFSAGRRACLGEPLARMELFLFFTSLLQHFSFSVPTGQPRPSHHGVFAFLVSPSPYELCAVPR
Cytochrome P450 1A2 (Homo sapiens), sequence (P05177 whole entry, looked up): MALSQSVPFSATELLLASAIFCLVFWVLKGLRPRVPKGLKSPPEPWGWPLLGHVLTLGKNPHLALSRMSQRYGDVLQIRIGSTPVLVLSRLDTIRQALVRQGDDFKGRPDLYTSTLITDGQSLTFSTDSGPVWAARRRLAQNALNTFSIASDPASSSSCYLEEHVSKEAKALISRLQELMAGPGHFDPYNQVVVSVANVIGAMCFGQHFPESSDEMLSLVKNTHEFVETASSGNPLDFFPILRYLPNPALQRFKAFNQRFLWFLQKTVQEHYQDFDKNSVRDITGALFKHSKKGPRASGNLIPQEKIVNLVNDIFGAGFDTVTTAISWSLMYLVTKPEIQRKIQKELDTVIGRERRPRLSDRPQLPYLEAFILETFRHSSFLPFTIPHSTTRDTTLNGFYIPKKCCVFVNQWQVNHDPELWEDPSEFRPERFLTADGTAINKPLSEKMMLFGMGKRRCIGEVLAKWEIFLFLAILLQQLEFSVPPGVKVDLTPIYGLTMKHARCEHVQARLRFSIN
Voltage-gated inwardly rectifying potassium channel KCNH2 (Homo sapiens), sequence (Q12809 whole entry, looked up): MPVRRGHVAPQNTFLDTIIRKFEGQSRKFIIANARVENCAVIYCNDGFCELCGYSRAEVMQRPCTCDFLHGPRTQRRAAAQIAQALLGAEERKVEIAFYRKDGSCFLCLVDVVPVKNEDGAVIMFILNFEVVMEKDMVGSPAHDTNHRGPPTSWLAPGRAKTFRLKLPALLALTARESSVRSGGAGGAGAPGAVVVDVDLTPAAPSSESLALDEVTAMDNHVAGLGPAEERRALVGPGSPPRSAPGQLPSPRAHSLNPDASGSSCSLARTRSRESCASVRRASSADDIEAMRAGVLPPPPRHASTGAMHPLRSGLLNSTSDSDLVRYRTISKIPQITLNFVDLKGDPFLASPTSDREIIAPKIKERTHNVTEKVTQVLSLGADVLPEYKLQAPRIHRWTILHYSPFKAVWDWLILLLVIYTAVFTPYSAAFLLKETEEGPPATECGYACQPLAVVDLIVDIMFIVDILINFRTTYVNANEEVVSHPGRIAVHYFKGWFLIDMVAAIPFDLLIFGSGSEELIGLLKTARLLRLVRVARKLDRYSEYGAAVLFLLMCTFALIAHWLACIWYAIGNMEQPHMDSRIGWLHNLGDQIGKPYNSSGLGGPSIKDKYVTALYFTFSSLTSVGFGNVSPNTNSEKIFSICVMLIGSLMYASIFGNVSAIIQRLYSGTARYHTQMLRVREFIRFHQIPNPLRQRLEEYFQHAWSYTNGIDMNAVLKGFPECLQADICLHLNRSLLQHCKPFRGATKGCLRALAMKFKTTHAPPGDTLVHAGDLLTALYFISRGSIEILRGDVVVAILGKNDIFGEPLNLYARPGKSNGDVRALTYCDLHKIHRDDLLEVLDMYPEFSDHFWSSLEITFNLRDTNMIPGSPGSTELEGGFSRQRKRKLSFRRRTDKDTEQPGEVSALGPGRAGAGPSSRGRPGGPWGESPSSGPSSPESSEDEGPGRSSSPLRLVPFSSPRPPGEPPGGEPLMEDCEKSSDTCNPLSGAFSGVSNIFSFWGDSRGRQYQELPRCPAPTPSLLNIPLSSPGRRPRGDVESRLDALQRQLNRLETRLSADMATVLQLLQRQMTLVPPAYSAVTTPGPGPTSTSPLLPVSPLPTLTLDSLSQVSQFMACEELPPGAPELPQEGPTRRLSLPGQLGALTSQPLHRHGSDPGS
Nuclear receptor subfamily 1 group I member 2 (Homo sapiens), sequence (O75469 whole entry, looked up): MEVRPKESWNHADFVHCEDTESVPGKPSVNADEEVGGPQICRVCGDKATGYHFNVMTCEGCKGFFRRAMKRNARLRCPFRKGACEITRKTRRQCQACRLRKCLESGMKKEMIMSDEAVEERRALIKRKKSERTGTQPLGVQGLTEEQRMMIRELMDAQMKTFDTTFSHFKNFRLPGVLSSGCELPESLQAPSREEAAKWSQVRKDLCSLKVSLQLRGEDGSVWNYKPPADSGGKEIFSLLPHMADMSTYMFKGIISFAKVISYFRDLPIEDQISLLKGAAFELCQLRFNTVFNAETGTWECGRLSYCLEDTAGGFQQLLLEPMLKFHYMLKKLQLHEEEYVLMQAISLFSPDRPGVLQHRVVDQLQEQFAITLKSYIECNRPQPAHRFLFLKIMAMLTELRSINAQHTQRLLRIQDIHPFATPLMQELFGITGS
Acetylcholinesterase (Homo sapiens), sequence (P22303 whole entry, looked up): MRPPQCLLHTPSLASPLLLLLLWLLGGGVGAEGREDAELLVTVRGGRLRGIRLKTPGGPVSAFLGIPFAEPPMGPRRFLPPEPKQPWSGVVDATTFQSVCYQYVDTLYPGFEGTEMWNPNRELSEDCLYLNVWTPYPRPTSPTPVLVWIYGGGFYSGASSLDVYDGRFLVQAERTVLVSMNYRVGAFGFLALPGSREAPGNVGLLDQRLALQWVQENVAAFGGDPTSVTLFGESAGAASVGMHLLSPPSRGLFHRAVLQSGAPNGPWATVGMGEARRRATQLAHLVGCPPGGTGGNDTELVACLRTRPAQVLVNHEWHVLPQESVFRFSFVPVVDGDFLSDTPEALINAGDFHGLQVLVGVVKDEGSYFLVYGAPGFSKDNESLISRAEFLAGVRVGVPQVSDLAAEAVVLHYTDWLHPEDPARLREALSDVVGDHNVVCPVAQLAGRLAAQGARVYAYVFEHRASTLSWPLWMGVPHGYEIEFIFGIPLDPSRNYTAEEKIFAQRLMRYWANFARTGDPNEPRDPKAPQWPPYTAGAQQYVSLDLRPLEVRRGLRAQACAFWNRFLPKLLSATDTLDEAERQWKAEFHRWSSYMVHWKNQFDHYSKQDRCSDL
Cytochrome P450 3A4 (Homo sapiens), sequence (P08684 whole entry, looked up): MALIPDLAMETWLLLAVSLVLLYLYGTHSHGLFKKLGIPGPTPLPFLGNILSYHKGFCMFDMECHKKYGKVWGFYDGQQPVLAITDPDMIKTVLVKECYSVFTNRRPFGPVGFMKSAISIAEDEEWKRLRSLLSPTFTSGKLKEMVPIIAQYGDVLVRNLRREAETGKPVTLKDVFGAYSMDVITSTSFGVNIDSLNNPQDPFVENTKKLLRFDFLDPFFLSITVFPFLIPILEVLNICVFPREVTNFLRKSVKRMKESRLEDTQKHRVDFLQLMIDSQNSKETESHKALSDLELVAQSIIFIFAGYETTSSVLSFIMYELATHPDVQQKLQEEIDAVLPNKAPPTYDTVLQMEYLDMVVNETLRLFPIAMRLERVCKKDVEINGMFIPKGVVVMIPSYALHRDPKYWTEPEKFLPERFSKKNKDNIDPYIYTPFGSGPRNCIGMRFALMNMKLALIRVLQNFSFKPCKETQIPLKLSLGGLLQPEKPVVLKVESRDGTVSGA

CN1CC[C@]23c4c5ccc(O)c4O[C@H]2[C@@H](O)CC[C@H]3[C@H]1C5
inactive: Potency [1] | Potency [2] | Potency [3] | Potency [4] | Potency [5] | Potency [6] | Potency [7] | Potency [8] | Potency [9] | Potency [11] | Potency [12] | Potency [13] | Potency [14] | Potency [15]
active: Potency [10] 44 µM

Nc1cccc2ccccc12
inactive: Potency [1] | Potency [2] | Potency [3] | Potency [4] | Potency [5] | Potency [6] | Potency [7] | Potency [8] | Potency [9] | Potency [14]
active: Potency [10] 31.9 µM and 31.7 µM | Potency [11] 16 µM and 20 µM | Potency [12] 35.8 µM and 50.2 µM | Potency [13] 10.1 µM and 5.64 µM

C[C@]12C=CC3=C4CCC(=O)C=C4CC[C@H]3[C@@H]1CC[C@@H]2O
active: Potency [3] 60.7 µM and 46.1 µM | Potency [12] 35.3 µM and 30.1 µM | Potency [13] 39.7 µM
inactive: Potency [1] | Potency [2] | Potency [4] | Potency [5] | Potency [6] | Potency [7] | Potency [8] | Potency [9] | Potency [14]
31.5 µM (active) and inactive: Potency [15]

O=S(=O)(c1ccccc1)c1ccccc1
active: Potency [11] 63.3 µM
inactive: Potency [1] | Potency [2] | Potency [3] | Potency [4] | Potency [5] | Potency [6] | Potency [7] | Potency [8] | Potency [9] | Potency [10] | Potency [12] | Potency [13] | Potency [15]

CC(O)CN1CCN(CC(=O)[O-])CCN(CC(=O)[O-])CCN(CC(=O)[O-])CC1.[Gd+3] (stereo not given)
inactive: Potency [1] | Potency [2] | Potency [3] | Potency [4] | Potency [5] | Potency [6] | Potency [7] | Potency [8] | Potency [9] | Potency [10] | Potency [13]

Oc1cccc(Cl)c1
inactive: Potency [1] | Potency [2] | Potency [3] | Potency [4] | Potency [5] | Potency [6] | Potency [7] | Potency [8] | Potency [9] | Potency [10] | Potency [12] | Potency [14] | Potency [15]

C=CC(=O)OCC
inactive: Potency [1] | Potency [2] | Potency [3] | Potency [4] | Potency [5] | Potency [6] | Potency [7] | Potency [8] | Potency [10] | Potency [11] | Potency [12] | Potency [13] | Potency [14]

CC(C)c1ccc(OP(=O)(Oc2ccc(C(C)C)cc2)Oc2ccc(C(C)C)cc2)cc1
active: Potency [16] 4.36 µM and 5.45 µM and 10.9 µM | Potency [6] 35.8 µM and 31.7 µM | Potency [7] 28.5 µM and 28.3 µM | Potency [11] 3.58 µM and 3.56 µM and 2.83 µM | Potency [12] 2.26 µM and 3.17 µM and 2.83 µM | Potency [13] 22.6 µM and 15.9 µM and 17.8 µM | Potency [14] 17.5 µM and 21.9 µM
inactive: Potency [1] | Potency [2] | Potency [3] | Potency [4] | Potency [5] | Potency [9]

C=CCc1ccccc1O
active: Potency [13] 31.7 µM
inactive: Potency [1] | Potency [2] | Potency [3] | Potency [4] | Potency [5] | Potency [6] | Potency [7] | Potency [8] | Potency [9] | Potency [10] | Potency [11] | Potency [14]

CCCC(C)(COC(N)=O)COC(=O)NC(C)C (stereo not given)
active: Potency [11] 20 µM and 8.71 µM
inactive: Potency [1] | Potency [2] | Potency [3] | Potency [4] | Potency [5] | Potency [6] | Potency [7] | Potency [8] | Potency [9] | Potency [10] | Potency [12] | Potency [13] | Potency [14] | Potency [15]

CCCC[P+](CC)(CCCC)CCCC (tested in a mixture with another compound)
inactive: Potency [1] | Potency [2] | Potency [3] | Potency [4] | Potency [5] | Potency [16] | Potency [7] | Potency [8] | Potency [12] | Potency [13] | Potency [15]
active: Potency [10] 0.0716 µM | Potency [14] 24.7 µM

C[CH2][Hg][S]c1ccccc1C(=O)O
inactive: Potency [2] | Potency [4] | max activation [17] -14.1%
active: Potency [1] 3.44 µM and 6.68 µM | Potency [3] 1.72 µM and 1.88 µM | Potency [5] 12.2 µM and 13.3 µM

Nc1ccccc1C(=O)OCCc1ccccc1
inactive: Potency [1] | Potency [2] | Potency [3] | Potency [4] | Potency [5] | Potency [6] | Potency [7] | Potency [8] | Potency [14]
active: Potency [16] 48.8 µM and 30.6 µM | Potency [11] 5.66 µM and 8.94 µM | Potency [12] 31.8 µM and 35.6 µM | Potency [13] 7.13 µM and 7.1 µM

CCOP(=S)(OCC)Oc1ccc(S(C)=O)cc1 (stereo not given)
active: Potency [16] 38.6 µM | Potency [11] 0.113 µM | Potency [12] 252 nM | Potency [13] 3.99 µM
inactive: Potency [1] | Potency [2] | Potency [3] | Potency [4] | Potency [5] | Potency [7] | Potency [9] | Potency [10]

Cc1cnc(C2=NC(C)(C(C)C)C(=O)N2)c(C(=O)O)c1 (stereo not given)
inactive: Potency [1] | Potency [2] | Potency [3] | Potency [4] | Potency [5] | Potency [16] | Potency [6] | Potency [7] | Potency [8] | Potency [10] | Potency [12] | Potency [13] | Potency [14] | Potency [15]

CCCCOC(=O)CCC(=O)OCCCC
active: Potency [13] 20 µM
inactive: Potency [1] | Potency [2] | Potency [3] | Potency [4] | Potency [5] | Potency [6] | Potency [7] | Potency [8] | Potency [9] | Potency [10] | Potency [14] | Potency [15]
